{"source": "the supplement of paper PMC11732987", "about": "“Enantioselective OTUD7B fragment discovery through chemoproteomics screening and high-throughput optimisation” (Communications Chemistry, 2025)"}
{"target": "UniProt O00487", "sequence (O00487 whole entry, the tested form may be a part)": "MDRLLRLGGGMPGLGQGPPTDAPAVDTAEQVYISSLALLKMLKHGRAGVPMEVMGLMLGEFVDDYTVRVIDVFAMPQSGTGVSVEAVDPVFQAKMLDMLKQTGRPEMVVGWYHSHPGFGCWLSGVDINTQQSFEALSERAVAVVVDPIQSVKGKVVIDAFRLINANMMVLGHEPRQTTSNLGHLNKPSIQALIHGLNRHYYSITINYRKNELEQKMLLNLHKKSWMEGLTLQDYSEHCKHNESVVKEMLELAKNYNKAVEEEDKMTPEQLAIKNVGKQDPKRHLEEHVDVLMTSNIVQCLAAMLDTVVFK", "experiment": "log2 ratio of Biotin-Ahx-Ub-VS probe labelling (fragment/DMSO); higher = less target engagement (more negative = stronger competition), active = hit call of the paper (q ≤ 0.05, log2 ratio ≤ -1)", "conditions": "compound concentration: 200 uM; treatment time: 3 h", "in_short": "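In triplicate, 495 µg of HEK293T lysate per sample was incubated with fragment at 200 µM or vehicle for 3 h. Biotin-Ahx-Ub-VS was then added to 0.5 µM final for 1 h, and labelled DUBs were captured with NeutrAvidin, digested with LysC and trypsin, and measured by diaPASEF LC-MS/MS. Data are average log2 fragment/vehicle ratios by unpaired t-test from global-median-normalised Spectronaut label-free quantities, restricted to proteins with ≥2 unique peptides.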"}
{"compound": "O=C(CCl)Nc1ccc(F)cc1Cl", "log2 ratio of Biotin-Ahx-Ub-VS probe labelling": "-0.0503 (inactive)"}
{"compound": "O=C(CCl)Nc1cccc2ncccc12", "log2 ratio of Biotin-Ahx-Ub-VS probe labelling": "0.0189 (inactive)"}
{"compound": "O=C(CCl)NC(Cn1ccccc1=O)c1ccccc1", "note": "(centres undefined)", "log2 ratio of Biotin-Ahx-Ub-VS probe labelling": "0.0216 (inactive)"}
{"compound": "Cc1n[nH]c(=O)c2c(NC(=O)CCl)oc(C)c12", "log2 ratio of Biotin-Ahx-Ub-VS probe labelling": "-0.0655 (inactive)"}
{"compound": "Cc1ccc(-c2nnc(C)[nH]2)c(NC(=O)CCl)c1", "log2 ratio of Biotin-Ahx-Ub-VS probe labelling": "-0.138 (inactive)"}
{"compound": "Cc1ccc(C)c(Oc2ccc(CNC(=O)CCl)cn2)c1.Cl", "log2 ratio of Biotin-Ahx-Ub-VS probe labelling": "-0.0677 (inactive)"}
{"compound": "Cc1nc(CN2CCCN(C(=O)CCl)CC2)no1.Cl", "log2 ratio of Biotin-Ahx-Ub-VS probe labelling": "0.118 (inactive)"}
{"compound": "N#Cc1ccc(CNC(=O)CCl)cc1", "log2 ratio of Biotin-Ahx-Ub-VS probe labelling": "-0.00705 (inactive)"}
{"compound": "CC(C)n1nccc1NC(=O)CCl", "log2 ratio of Biotin-Ahx-Ub-VS probe labelling": "-0.188 (inactive)"}
{"compound": "CC(NC(=O)CCl)c1ccc2[nH]ncc2c1", "note": "(centres undefined)", "log2 ratio of Biotin-Ahx-Ub-VS probe labelling": "-0.121 (inactive)"}
{"compound": "Cl.O=C(CN1CCN(C(=O)CCl)CC1)Nc1ccc(F)cc1", "log2 ratio of Biotin-Ahx-Ub-VS probe labelling": "-0.0621 (inactive)"}
{"compound": "CC(NC(=O)CCl)c1cnn(C2CC2)c1", "note": "(centres undefined)", "log2 ratio of Biotin-Ahx-Ub-VS probe labelling": "-0.0263 (inactive)"}
{"compound": "NC(=O)C(Cc1ccccc1)NC(=O)CCl", "note": "(centres undefined)", "log2 ratio of Biotin-Ahx-Ub-VS probe labelling": "-0.162 (inactive)"}
{"compound": "O=C(CCl)NC1CCN(C(=O)C2CCCCC2)CC1", "log2 ratio of Biotin-Ahx-Ub-VS probe labelling": "0.0749 (inactive)"}
{"compound": "Cc1cc(Cl)ccc1NC(=O)CCl", "log2 ratio of Biotin-Ahx-Ub-VS probe labelling": "-0.165 (inactive)"}
{"compound": "COc1ccc(Cl)cc1NC(=O)CCl", "log2 ratio of Biotin-Ahx-Ub-VS probe labelling": "-0.298 (inactive)"}
{"compound": "O=C(CCl)Nc1nnc(CC(F)(F)F)o1", "log2 ratio of Biotin-Ahx-Ub-VS probe labelling": "-0.296 (inactive)"}
{"compound": "O=C(CCl)N(C1=CCCCC1)C1CC1", "log2 ratio of Biotin-Ahx-Ub-VS probe labelling": "-0.232 (inactive)"}
{"compound": "Cc1ccc(CN(CCO)C(=O)CCl)cc1", "log2 ratio of Biotin-Ahx-Ub-VS probe labelling": "-0.0465 (inactive)"}
{"compound": "CC(NC(=O)CCl)c1cccc2ccccc12", "note": "(centres undefined)", "log2 ratio of Biotin-Ahx-Ub-VS probe labelling": "-0.0949 (inactive)"}
{"compound": "O=C(CCl)N1CCCCC12CCOCC2", "log2 ratio of Biotin-Ahx-Ub-VS probe labelling": "-0.282 (inactive)"}
{"compound": "Cl.Cn1ncc2c1CCCC2NC(=O)CCl", "note": "(centres undefined)", "log2 ratio of Biotin-Ahx-Ub-VS probe labelling": "-0.128 (inactive)"}
{"compound": "COCC[C@@H](NC(=O)CCl)c1ccccc1", "log2 ratio of Biotin-Ahx-Ub-VS probe labelling": "-0.0153 (inactive)"}
{"compound": "CN(C(=O)CCl)c1nc2ccccc2s1", "log2 ratio of Biotin-Ahx-Ub-VS probe labelling": "-0.00105 (inactive)"}
{"compound": "O=C(CCl)N1CCC(C(=O)N2CCCCCC2)CC1", "log2 ratio of Biotin-Ahx-Ub-VS probe labelling": "-0.112 (inactive)"}
{"compound": "O=C(CCl)N1CCOC2(CCC2)CC1", "log2 ratio of Biotin-Ahx-Ub-VS probe labelling": "0.0511 (inactive)"}
{"compound": "O=C(CCl)NCCC1=CCCCC1", "log2 ratio of Biotin-Ahx-Ub-VS probe labelling": "-0.0958 (inactive)"}
{"compound": "O=C(CCl)N(C1CCCC1)C1CCS(=O)(=O)C1", "note": "(centres undefined)", "log2 ratio of Biotin-Ahx-Ub-VS probe labelling": "-0.119 (inactive)"}
{"compound": "Cc1noc(N2CCN(C(=O)CCl)CC2)n1.Cl", "log2 ratio of Biotin-Ahx-Ub-VS probe labelling": "0.0199 (inactive)"}
{"compound": "COc1ccccc1C(C)NC(=O)CCl", "note": "(centres undefined)", "log2 ratio of Biotin-Ahx-Ub-VS probe labelling": "0.0235 (inactive)"}
{"compound": "O=C(CCl)N(Cc1ccsc1)C1CC1", "log2 ratio of Biotin-Ahx-Ub-VS probe labelling": "0.0101 (inactive)"}
{"compound": "O=C(CCl)N1CCC(S(=O)(=O)c2ccc(F)cc2)CC1", "log2 ratio of Biotin-Ahx-Ub-VS probe labelling": "0.043 (inactive)"}
{"compound": "Cc1nc(CN2CCN(C(=O)CCl)CC2)cs1", "log2 ratio of Biotin-Ahx-Ub-VS probe labelling": "-0.171 (inactive)"}
{"compound": "O=C(CCl)N1CC2(CCOCC2)C1", "log2 ratio of Biotin-Ahx-Ub-VS probe labelling": "-0.0916 (inactive)"}
